This is part of a sample that, as a whole, favours compounds with a hit. Of some 83,000 tested, about 20% had one in any assay.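 Negative percent growth values reflect cell death: -40 means 40% of the cells present at the start died, and -100 means all died.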 The source made the active and inactive calls. How the source made its calls: active means growth percent below 10; inactive means the rest.

In the first test the test system is RXF 393 renal. The test is described as follows: NCI-60 one-dose screen, 48 h (100 = growth as untreated, 0 = no growth, -100 = all killed). The note with it: 10 µM unless noted.
Consider `O=C(c1cccc(C(=O)c2ccc3c4c(cccc24)C(=O)N(c2ccccc2)C3=O)c1)c1ccc2c3c(cccc13)C(=O)N(c1ccccc1)C2=O`, for which the growth is 102% (inactive). Same read-out and setting: as for `Cc1ccc[n+](CCC(N)=O)c1`, the figure is 106% (inactive); as for `CCOc1ccncc1[N+](=O)[O-]`, 113% (inactive). Still for that read-out and setting: as for `Oc1cc(O)c2c(c1)O[C@H](c1ccc(O)c(O)c1)[C@@H](O)C2`, the figure is 113% (inactive). Still for that read-out and setting: as for `C=CCOc1ccc(Cl)cc1Cl`, the figure is 132% (inactive); as for `CCOC(=O)/C(O)=C(\C=N\C(=S)Nc1ccc(Cl)c(Cl)c1)C(=O)OCC`, 97.9% (inactive); as for `CCOc1ccc(NC(=S)N2CCC(CCCC3CCN(C(=S)Nc4ccc(OCC)cc4)CC3)CC2)cc1`, 110% (inactive). With `Clc1ccc(C(SCc2ccccc2)SCc2ccccc2)cc1`, the growth was 88% (inactive).

With `CC(=O)C1C(=O)C(=O)N(c2ccc(Cl)c(Cl)c2)C1=O` (stereo not given), the growth was 110% (inactive). On the same count and under the same terms, for `Cc1cc(Cl)cc(Cc2cc(Cl)cc(C)c2O)c1O` the value was 56.9% (inactive); for `c1ccc(Oc2c3ccccc3nc3ccccc23)cc1`, 25.4% (inactive); for `O=[N+]([O-])c1ccc2[nH]c(=S)n(/C=C(/c3ccc(Cl)cc3Cl)S(=O)(=O)Cc3ccc(Cl)cc3Cl)c2c1`, 109% (inactive). Still for that read-out and setting: for `COc1cc(OC)c(NC(=O)C(Sc2nc(C)cc(C)c2C#N)c2ccccc2)cc1Cl` (stereo not given) the value was 73.5% (inactive); for `O=c1nc(Nc2cccc(Cl)c2)oc2cc(Cl)oc(=O)c12`, 42.5% (inactive). Take `C/C(O)=C(/C=N\C(=S)Nc1ccc(S(=O)(=O)Nc2nccs2)cc1)C(=O)Nc1ccccc1C`: the growth is 97.7% (inactive). Still for that read-out and setting: for `CC(O)C(F)(F)C(F)(F)C(F)(F)F` (stereo not given) the value was 103% (inactive); for `CCOP(=O)(NC(c1ccccc1)c1ccccc1)OCC`, 113% (inactive). Still for that read-out and setting: for `CCCCn1cnc2c(=O)[nH]cnc21` the value was 118% (inactive); for `O=C(NCc1ccccc1)/C(=C/c1ccccc1)NC(=O)c1ccccc1`, 93.7% (inactive); for `O=CNCCc1ccccc1`, 111% (inactive).

Consider `COC1OC(C(COC(C)=O)OC(C)=O)C(OC(C)=O)C(OC(C)=O)C1OC(C)=O` (stereo not given), for which the growth was 115% (inactive). Turning to `O=S(Cc1ccccc1)/C(=C/NC(=S)Nc1cc(Cl)ccc1Cl)c1ccccc1` (stereo not given), the growth is 103% (inactive). The same measure, in the same setting: as for `Cc1c(Cl)cccc1N=C=S`, the figure is 91.9% (inactive).

Regarding `CC(=O)C1C(=O)C(=O)N(c2cccc([N+](=O)[O-])c2)C1=O` (stereo not given), the growth is 110% (inactive). Same read-out and setting: as for `CCOc1ccc2c(c1)c(C)cc(C)[n+]2CC`, the figure is 96.3% (inactive). The same measure, in the same setting: as for `S=CN1CCCCC1`, the figure is 102% (inactive); as for `Cc1nc(C)c(C(=O)O)cc1C(=O)O`, 117% (inactive). On to `Cc1cc(CC(=O)NCCO)n(CCO)c(=O)c1`, for which the growth was 110% (inactive). Same read-out and setting: for `NC(CSSCC(N)C(=O)O)C(=O)O` (stereo not given) the value was -37.9% (active); for `C/C(O)=C(/C=N/C(=S)Nc1ccccc1)C(=O)Nc1ccccc1C`, 104% (inactive).

In the case of `CC(C)(C)[Si](C)(C)OCC1OC(n2cnc3c(N)ncnc32)CC1OS(C)(=O)=O` (stereo not given), the growth is 102% (inactive).

Turning to `NNC(=O)N/N=C1\C(=O)N(c2nccs2)C(=O)C(=O)C1c1nc2ccccc2s1` (stereo not given), the growth is 106% (inactive). For `CC(=O)NCNC(C)=O`, the growth is 108% (inactive).

The next test relates to SF-268 CNS. The description is as above. The note with it: 10 µM unless noted.
As for `O=C(c1cccc(C(=O)c2ccc3c4c(cccc24)C(=O)N(c2ccccc2)C3=O)c1)c1ccc2c3c(cccc13)C(=O)N(c1ccccc1)C2=O`, the growth was 97.2% (inactive).

With `Cc1ccc[n+](CCC(N)=O)c1`, the growth is 97.6% (inactive). Still for that read-out and setting: for `Cc1ccc2nc(N)nnc2c1` the value was 98.2% (inactive). Same read-out and setting: for `CCOc1ccncc1[N+](=O)[O-]` the value was 103% (inactive); for `Cn1c(=O)c2nc3c(=O)n(C)c(=O)n(C)c3nc2n(C)c1=O`, 108% (inactive). Same read-out and setting: as for `C=CCOc1ccc(Cl)cc1Cl`, the figure is 104% (inactive).

For the molecule `CCOC(=O)/C(O)=C(\C=N\C(=S)Nc1ccc(Cl)c(Cl)c1)C(=O)OCC`, the growth was 104% (inactive).

Turning to `CCOc1ccc(NC(=S)N2CCC(CCCC3CCN(C(=S)Nc4ccc(OCC)cc4)CC3)CC2)cc1`, the growth was 83.1% (inactive). For the molecule `Clc1ccc(C(SCc2ccccc2)SCc2ccccc2)cc1`, the growth was 91% (inactive). On the same count and under the same terms, for `CC(=O)C1C(=O)C(=O)N(c2ccc(Cl)c(Cl)c2)C1=O` (stereo not given) the value was 99.8% (inactive); for `Cc1cc(Cl)cc(Cc2cc(Cl)cc(C)c2O)c1O`, 15% (inactive); for `c1ccc(Oc2c3ccccc3nc3ccccc23)cc1`, 22.7% (inactive). In the case of `O=[N+]([O-])c1ccc2[nH]c(=S)n(/C=C(/c3ccc(Cl)cc3Cl)S(=O)(=O)Cc3ccc(Cl)cc3Cl)c2c1`, the growth is 97% (inactive). As for `N#C/C(=C\c1ccc(C#N)cc1)C(=O)c1ccccc1`, the growth is 104% (inactive). On to `COc1cc(OC)c(NC(=O)C(Sc2nc(C)cc(C)c2C#N)c2ccccc2)cc1Cl` (stereo not given), for which the growth is 85.9% (inactive).

Consider `O=c1nc(Nc2cccc(Cl)c2)oc2cc(Cl)oc(=O)c12`, for which the growth is 66.9% (inactive). With `C/C(O)=C(/C=N\C(=S)Nc1ccc(S(=O)(=O)Nc2nccs2)cc1)C(=O)Nc1ccccc1C`, the growth is 88.8% (inactive). On the same count and under the same terms, for `CC(O)C(F)(F)C(F)(F)C(F)(F)F` (stereo not given) the value was 115% (inactive); for `CCOP(=O)(NC(c1ccccc1)c1ccccc1)OCC`, 104% (inactive); for `CC(=O)OCC1OC(n2cnc3c(=S)nc(N)[nH]c32)C(OC(C)=O)C1OC(C)=O` (stereo not given), 76.8% (inactive). Still for that read-out and setting: for `CCCCn1cnc2c(=O)[nH]cnc21` the value was 110% (inactive). Same read-out and setting: as for `O=C(NCc1ccccc1)/C(=C/c1ccccc1)NC(=O)c1ccccc1`, the figure is 100% (inactive). Take `O=CNCCc1ccccc1`: the growth was 110% (inactive). Same read-out and setting: as for `COC1OC(C(COC(C)=O)OC(C)=O)C(OC(C)=O)C(OC(C)=O)C1OC(C)=O` (stereo not given), the figure is 113% (inactive); as for `O=S(Cc1ccccc1)/C(=C/NC(=S)Nc1cc(Cl)ccc1Cl)c1ccccc1` (stereo not given), 93.1% (inactive). The same measure, in the same setting: as for `Cc1c(Cl)cccc1N=C=S`, the figure is 107% (inactive). Turning to `CC(=O)C1C(=O)C(=O)N(c2cccc([N+](=O)[O-])c2)C1=O` (stereo not given), the growth is 109% (inactive). Still for that read-out and setting: as for `CCOc1ccc2c(c1)c(C)cc(C)[n+]2CC`, the figure is 95.2% (inactive); as for `S=CN1CCCCC1`, 96.7% (inactive); as for `Cc1nc(C)c(C(=O)O)cc1C(=O)O`, 116% (inactive).

Consider `Cc1cc(CC(=O)NCCO)n(CCO)c(=O)c1`, for which the growth is 101% (inactive).

`NC(CSSCC(N)C(=O)O)C(=O)O` (stereo not given): the growth was 28.1% (inactive). Same read-out and setting: as for `C/C(O)=C(/C=N/C(=S)Nc1ccccc1)C(=O)Nc1ccccc1C`, the figure is 97.9% (inactive); as for `CC(C)(C)[Si](C)(C)OCC1OC(n2cnc3c(N)ncnc32)CC1OS(C)(=O)=O` (stereo not given), 97.9% (inactive). Still for that read-out and setting: for `NNC(=O)N/N=C1\C(=O)N(c2nccs2)C(=O)C(=O)C1c1nc2ccccc2s1` (stereo not given) the value was 96.3% (inactive). Same read-out and setting: for `C(=C\c1ccncc1)/c1ccncc1` the value was 146% (inactive).

Take `CC(=O)NCNC(C)=O`: the growth was 110% (inactive).

The values above are taken from PubChem BioAssay (NCI).
